Source: PubChem BioAssay (Broad Institute)
aSyn 5UTR act = Activators working through SNCA 5'UTR binding (MLPCN) | alpha-synuclein 5'UTR reporter, activators screen | activity score, % (tested at 7.5 µM), hits read low | 7.1% of 300,000 active; in the data active = activity score below about -60%
Hits are given with their value; n = inactive. The list is a sample of the results.

SMILES	aSyn 5UTR act
COc1ccc(NC(=O)Nc2cc(C)ccc2F)cc1OC	-77
COc1ccc(CCC(=O)NCCOc2ccccc2Cl)cc1	-92
Cc1sc(NC(=O)C2=COCCO2)c(C(N)=O)c1C	-62
CCOCCCNC(=O)c1cc2c(-c3ccc(Cl)cc3)nn(C)c2s1	-62
COCCn1c(C)cc(C(=O)COC(=O)c2cccc(O)c2)c1C	n
CCCN(C(=O)c1ccco1)c1nnc(-c2cccc(C)c2)s1	-143
c1ccc2c(Nc3ccc4c(c3)OCCO4)c3c(nc2c1)CCCC3	-82
CCCc1cc(C(=O)Nc2ccc(C)cc2)no1	-103.6
N#C/C(=N/Nc1ccc([N+](=O)[O-])cc1)C(=N)N1CCCCC1	-85.6
O=C(/C=C/Nc1ccccc1C(F)(F)F)c1ccco1	-321.3
O=C(CCc1nnc(-c2ccc3c(c2)OCO3)o1)N1CCC(c2ccc(F)cc2)C1 (stereo not drawn)	-104
CCC(=O)N1CCc2nc(-c3ccccc3)sc2C1	-179
COc1cccc(NC(=S)/C(=C(\[O-])c2ccc(OC(F)F)cc2)[n+]2ccccc2)c1	-66
Cc1c(-c2nc(-c3ccc(C(F)(F)F)cc3)no2)n(C)oc1=O	-81.6
O=C(N/N=C/c1cccs1)c1[nH]ncc1Br	-95
O=[N+]([O-])c1cccc(NC(=S)N2CCc3ccccc3C2)c1	-120
Cc1cc(C(=O)N/N=C/c2cc(Br)cc(Br)c2OC(=O)c2ccccc2)n[nH]1	n
COc1ccccc1NC(=O)C1=C(C)NC(=O)NC1c1ccccc1[N+](=O)[O-] (stereo not drawn)	-98
Cc1cccc(C)c1OCC(=O)Nc1ccc2c(c1)OCCO2	-158
CCn1c(O)c(/C=C2\C=NN=C2c2ccccc2)sc1=S	n
CCN(CC)S(=O)(=O)c1cccc(NC(=O)c2cc3ccccc3o2)c1	-126
Cc1ccc(-c2nnc(SCC(=O)Nc3ccccc3F)o2)cc1	n
CCCc1cc(C(=O)Nc2ccc(CC)cc2)no1	-169.2
C=C1C(=O)O[C@@H]2C[C@@H](C)[C@@H]3C=CC(=O)[C@@]3(C)[C@@H](OC(C)=O)[C@H]12	n
Clc1ccccc1Cn1nnc(-c2cccs2)n1	-100
SMILES	aSyn 5UTR act
CC(C)(C)c1cc(NC(=O)C2CCCO2)no1 (stereo not drawn)	-104
O=C(Nc1ccccc1F)c1ccc2snnc2c1	-77
Cc1cc(C)nc(/N=C(\N)N2CCc3ccccc32)n1	-62
CCCCOC(=O)Nc1nc2ccc(OC)cc2s1	-102.9
Cc1ccccc1-c1nnc(-c2ccccc2C)o1	-145
COc1ccc(NC(=O)c2ccc([N+](=O)[O-])s2)c([N+](=O)[O-])c1	-92
Cc1ccc2nc(-c3ccc(NS(=O)(=O)c4ccccc4)cc3)sc2c1	-85
COc1ccc(C2C(CC(=O)O)=C(Nc3ccccc3)C(=O)N2c2ccccc2)cc1 (stereo not drawn)	-86
CCOc1cc(CNCCc2ccc(S(N)(=O)=O)cc2)ccc1OCc1ccc(Cl)cc1	n
COCC(C)N=C1NN=C(c2cc(C)n(Cc3ccccc3Cl)c2C)CS1 (stereo not drawn)	-141.4
O=C(Nc1cc2c(cc1Cl)OCCCO2)c1ccccc1	-151.4
C/C(=N\Nc1nc(N)cc(Cl)n1)c1ccc(F)cc1	-71
N/C(=N\OC(=O)c1cccc(C(F)(F)F)c1)c1cnccn1	-81
CCOC(=O)C(=CNc1ccc2c(c1)CCN2C(C)=O)C(=O)OCC	-78
COc1ccc(Cl)cc1C(=O)Nc1ccc2c(c1)OCCO2	-103.6
Cc1cc(Cl)ccc1OCC(=O)Nc1ccccc1CO	-81
Cc1c(/C=N\NC(=O)C2COc3ccccc3O2)c2ccccc2n1C (stereo not drawn)	n
Cc1c(CCC(=O)N[C@@H](C)C(=O)O)c(=O)oc2cc3oc4c(c3cc12)CCCC4	n
COC(=O)c1ccc(C)c(NC(=O)CN(c2cc(OC)ccc2OC)S(C)(=O)=O)c1	-88.4
Nc1ccc(C(=O)N/N=C2\CCCc3c2[nH]c2ccccc32)cc1	-73
O=C(NC(=S)Nc1ncccn1)c1ccc(Cl)cc1Cl	-164.9
Cc1nc(Nc2ccccc2)sc1C(=O)c1ccccc1	-68
CCOc1ccc2nc(NC(=O)CSC3=NCCS3)sc2c1	-77.0
CCN(CC)S(=O)(=O)c1cc(C(=O)Nc2ccc(Cl)cn2)ccc1C	-118.3
COCCn1c(C(F)(F)F)ccc(NC(=O)c2ccccc2)c1=O	-97
SMILES	aSyn 5UTR act
O=C(N/N=C\c1cc(Cl)ccc1O)c1ccc(S(=O)(=O)N2CCCCC2)cc1	n
O=C1N=C(N2CCOCC2)S/C1=C/c1cc2c(cc1[N+](=O)[O-])OCO2	-67.3
Cc1[nH]nc2c1C(c1ccc(-c3ccc(Cl)cc3)o1)C(C#N)=C(N)O2 (stereo not drawn)	-63.0
CCCc1cc(=O)n2[nH]c(-c3cccc(Br)c3)cc2n1	-180.6
CCOc1ccc(/C=C/C(=O)CCC(=O)O)cc1	-79
[O-]/C(=C(\C(=S)Nc1ccc(SC(F)F)cc1)[n+]1ccccc1)c1ccc(Cl)cc1Cl	-71.5
CCN(CC)CCCNc1oc(/C=C/c2ccccc2)nc1C#N	-64
CCC(C)OC(=O)c1[nH]c2c(c1C)C(=O)CC(c1ccc(N(C)C)cc1)C2 (stereo not drawn)	-92
Fc1ccc(-c2nc3ccccc3[nH]2)cc1	-96
CC(=O)Nc1ccc(-c2csc(Nc3ncccn3)n2)cc1	-89.4
O=C(CSc1nnc(-c2cccnc2)o1)Nc1ccccn1	-147
CCc1cccc(NC(=O)c2ccc(Br)o2)c1	-116
COc1ccc(/C=C2\CCc3ccccc3C2=O)cc1CN1CCOCC1	n
C/C(=N\N=C(/N)c1nonc1N)c1ccc2c(c1)OCO2	-110
COC(=O)C1CCN(C(=O)/C=C/c2ccccc2)CC1	-135
CCN(CC)S(=O)(=O)c1ccc2c(c1)C(=NO)c1cc(S(=O)(=O)N(CC)CC)ccc1-2	n
Cc1ccc(-n2nnnc2Sc2ccc(S(=O)(=O)NCCN(C)C)cc2[N+](=O)[O-])cc1	-93
O=C(Nc1ccc(Cl)cc1)c1ccc(Br)cc1F	-123
